# Values joined by “and” are separate entries in the source; they are usually repeats but may differ in a detail not shown here. Equal values may be shown once. Active and inactive are the calls of the source. Cut-off read from the data, not from the text of the source, unless noted: active = inhibition above about 80%; inactive = the rest.
# Tests used:
# [1] = RCMB18 cell growth, single agent and combined, cisplatin and BGB IC40 combos (AID 1671462); conditions: RCMB18 medulloblastoma cells, stronger effect = higher value;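 note: cells exposed to compound for four days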
# [2] = CRL1545 cell growth, single agent and combined, cisplatin and BGB IC20 combos (AID 1671464); conditions: CRL1545 osteosarcoma cells, stronger effect = higher value;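 note: cells exposed to compound for 96 hours before readout; 0% = vehicle DMSO and 100% = high DMSO killing control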
# [3] = galactose survival enhancers in mitochondrial complex I cybrids – cell-based, galactose medium, ATP luminescence, primary screen (AID 1645843;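 active = z-score of at least 1.8 in each of two replicates, scored against plate mean and spread of sample wells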;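 note: positive z means more ATP and so rescue of galactose-driven cybrid death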); conditions: complex I mutant cybrid cells, 72 h, stronger effect = higher value
compound,measurement,setting,value
Nc1nc(NC2CC2)c2ncn(C3C=CC(CO)C3)c2n1 (stereo not given),inhibition,"[1]; measured here: BGB IC40 combination, at 0.05 µM",-23.6%
same,inhibition,"[1]; measured here: combination with cisplatin, at 0.5 µM",-50.2% and -0.496%
same,inhibition,"[1]; single agent, at 5 µM",16.3% and 21.5%
same,inhibition,[2]; at 0.5 µM,-22.4% (inactive) and -10.8% (inactive)
same,inhibition,"[2]; measured here: with BGB IC20 combination, at 0.5 µM",-35.1% and -4.57%
same,inhibition,"[2]; measured here: with cisplatin IC20 combination, at 0.5 µM",-18.6% and -15.8%
same,inhibition,"[2]; single agent, at 0.05 µM",-49.6% and -25.5%
same,inhibition,"[2]; single agent, at 5 µM",-7.83% and 23.5%
O=C1NCCN(C(=O)c2ccc(Cl)c(F)c2)C1Cc1ccccc1 (stereo not given),z-score,[3],-0.565 (inactive)
O=C(C1CCCCCC1)N1CCCC(Cn2cc(-c3ccccn3)nn2)C1 (stereo not given),z-score,[3],-0.33 (inactive)
